Inhibition data for 40 compounds are collected here from ChEMBL document CHEMBL3433997, “St. Jude Leishmania screening dataset” (2016).

Structures are written as SMILES.

The target of the assay is Glucose transporter (Leishmania mexicana) (UniProt O61059). Briefly: ST_JUDE_LEISH: Cytotoxicity at 2uM final concentration against transgenic Leishmania Mexicana promastigotes LmGT2 that are glucose transport deficient and complemented with the L. Mexicana glucose transporter 2. Activity is measured by DNA content using SYBR green in vitro. It counts as functional.
For orientation: inhibition means the change of the read-out against control, counted positive when it falls. For `CCCCCC1c2[nH]c3ccccc3c2CCN1C(=O)OCc1ccccc1` (stereo not given), the inhibition is 7.22%.
Consider `O=C(NCc1cccc(Br)c1)c1ccc(CNC2CCN(Cc3ccccc3)CC2)cc1`, for which the inhibition turned out to be 5.37%.
`Cc1cccc2nc(-c3cccc(-c4ccc(CNCc5cccc(N)c5)cc4)c3)[nH]c12`: the inhibition is -2.56%.
As for `O=C(CCNc1ccnc(NCCc2ccccc2)n1)Nc1ccccc1`, the inhibition is 2.66%.
In the case of `OC1CCCN(Cc2ccc(-c3cccc(-c4nc5ccccc5[nH]4)c3)cc2)C1` (stereo not given), the inhibition came out at 2.79%.
With `O=C(NC1CCN(Cc2cccc(C(F)(F)F)c2)CC1)c1ccc(-c2cccc(C(F)(F)F)c2)s1`, the inhibition stood at 6.14%.
As to `Cc1[nH]c(C)c(-c2ccc(-c3cccc(OC(F)(F)F)c3)nc2)c(=O)c1Cl`, the inhibition is -0.63%.
On to `O=C(Nc1ccnc(-c2cccnc2)n1)c1cc(C(F)(F)F)cc(C(F)(F)F)c1`, for which the inhibition is -3.85%.
With `O=C(/C=C/c1ccc(Cl)c(Cl)c1)NCCCCCCN1CCN(C(=O)Nc2ccc(Cl)c(C(F)(F)F)c2)CC1`, the inhibition is -1.95%.
Take `COc1ccc2ncc(F)c(CCN3CCC(NCc4cc(Br)c5c(c4)OCCO5)CC3)c2n1`: the inhibition stood at 14.3%.
With `CCN(c1ccccc1)S(=O)(=O)c1ccc(OC)c(NC(=O)c2cccc(C(F)(F)F)c2)c1`, the inhibition stood at 7.82%.
Regarding `C[C@@H](N)C#Cc1cc2c(Nc3ccc(OCc4cccc(F)c4)c(Cl)c3)ncnc2s1`, the inhibition stood at 2.27%.
The same measure for `CC(C)Sc1ccc(Cl)cc1CON1C(=N)N=C(N)NC1(C)C`: 0.87%.
For the compound `CN(C)c1ccc(C=Cc2nc(=O)c3ccccc3o2)cc1`, the inhibition stood at 0.74%.
As for `Cc1ccc(Cn2ncc(N3CCNCC3)c(Cl)c2=O)cc1NC(=O)Nc1ccc(-c2ccccc2)cc1`, the inhibition worked out at 2.01%.
The same measure for `CC(C)(C)CC(C)(C)c1ccc(O)c(CNC2CCCCC2)c1`: -0.74%; for `COc1ccc(Nc2nccc(N3CCC(NC(=O)C(C)c4ccc(Cl)cc4)C3)n2)cc1` (stereo not given): 1.34%; for `CN(C)CCCOc1ccc(CCNCc2cccc(Oc3ccc(Cl)cc3)c2)cc1`: 13.7%.
Turning to `N#Cc1ccc(-c2nc3c(N4CCCC4)cccc3n2CCNCc2ccccc2)cc1`, the inhibition was found to be 11.8%.
Consider `O=C(NC1CC1)c1ccc(N2CCCC(COc3ccccc3F)C2)nc1` (stereo not given), for which the inhibition was found to be 2.62%.
Consider `Cc1cc(C2NC(=O)c3ccccc3N2)c(C)n1-c1ccc2c(c1)OCO2` (stereo not given), for which the inhibition turned out to be 4.51%.
The same measure for `O=S(=O)(c1ccc(NC(S)=NN=Cc2ccccn2)cc1)N1CCCCC1`: 5.11%.
For the compound `CCOC(=O)c1cc(C(=O)NCCCCN2CCC(c3cn(C)c4ccccc34)CC2)ccc1-c1ccc(C(F)(F)F)cc1`, the inhibition turned out to be 1.11%.
Turning to `CCNc1cc(C(=O)N[C@@H](Cc2ccccc2)[C@H](O)CNC2(C)CCCCC2)cc(N2CCCCS2(=O)=O)c1`, the inhibition was -0.26%.
As to `O=C(Nc1ccc(Br)cc1)N(CCN1CCOCC1)CC(O)COCc1ccc(F)cc1` (stereo not given), the inhibition was -8.93%.
With `CCC[C@@H]([C@@H](CC(C)C)C(=O)N[C@@H](CCCNc1nccc(C(F)(F)F)n1)C(=O)Nc1nccs1)N(O)C=O`, the inhibition is 3.22%.
On to `CCOC(=O)C1=C(C)NC(Cn2ccnc2)=C(C(=O)OCC)C1c1ccc(C(C)(C)C)cc1` (stereo not given), for which the inhibition amounted to 2.07%.
`c1cc(CNCC2CCN(CC3CCCCC3)CC2)cc(-n2ccnc2)c1`: the inhibition worked out at 0.1%.
As for `CN(C)CCOc1ccc(NC(=O)NC(C)(C)c2nc(-c3ccc(Cl)c(O)c3)c(-c3ccncc3)[nH]2)cc1`, the inhibition is -2.59%.
Take `CC(Cc1ccc(NC(=O)c2ccc(NCCc3ccccc3)cc2)cc1)NCCc1cccc(Cl)c1` (stereo not given): the inhibition was -1.31%.
The same measure for `CSc1nnc2n(Cc3ccccc3)c(=O)c3c(n12)-c1ccccc1CC31CCCCC1`: 0.02%; for `O=C(Nc1ccc(Cl)c(Cl)c1)Nc1ccccc1N1CCNCC1`: 1.04%.
Regarding `CCCN1CCN(Cc2ccc(C(=O)Nc3ccc(Cl)cc3)cc2)CC1`, the inhibition is 4.34%.
For the compound `OC(c1ccc2ccccc2c1)C1CN(CCc2ccccc2)CCC1(O)c1ccccc1` (stereo not given), the inhibition came to 0.03%.
The figure for `O=S(=O)(NC1CCN(c2ccnc3cc(Cl)ccc23)C1)c1cccs1` (stereo not given) is 1.61%.
For `CN1CCCN(Cc2cccc(-c3cccc(NC(=O)c4ccc(C#N)cc4)c3)c2)CC1`, the inhibition was found to be 6.98%.
Take `COC(=O)[C@@H](NC(=O)[C@@H](Nc1ccc(C#N)c2ccccc12)C(C)(C)C)c1ccc(O)cc1`: the inhibition turned out to be 0.19%.
`c1ccc(Oc2ccc(Nc3ccnc4cc(-c5csc(CNCCN6CCOCC6)n5)ccc34)cc2)cc1`: the inhibition is -0.68%.
In the case of `COc1ccc(-n2c(=O)c3c(n4c(SC(C)C)nnc24)-c2ccccc2CC32CCCCC2)cc1`, the inhibition worked out at 0.1%.
Regarding `CCCC(C)Nc1nc(C)cc(N[C@@H](CC(C)C)C(=O)NC2CCCC2)n1` (stereo not given in full), the inhibition was determined as 3.26%.
